ClpP mod – qHTS Assay for Activators of ClpP; 340,000 compounds, 1.9% hits; Potency, µM (top dose mostly 57.5 µM); purified B. subtilis ClpP, FRET peptide cleavage, 20 min; ATP-dependent Clp protease proteolytic subunit (Bacillus subtilis (strain 168)), P80244; active = well fitted falling curve with a large enough effect; inconclusive = small, poorly fitted or top-dose-only effect; inactive = no such curve, though single readings can be large or run the other way; also: the source files actives as falling curves though it sought activators and does not explain the sign; nearly all actives have a fitted effect of over 65% in size
Target sequence (P80244 whole entry, looked up): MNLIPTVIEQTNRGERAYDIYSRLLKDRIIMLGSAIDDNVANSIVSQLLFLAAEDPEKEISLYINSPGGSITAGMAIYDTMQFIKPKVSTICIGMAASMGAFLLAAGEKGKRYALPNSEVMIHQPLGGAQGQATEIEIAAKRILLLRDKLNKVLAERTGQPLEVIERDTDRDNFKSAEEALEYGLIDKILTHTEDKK
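FRET quenching reversal measured ClpP activation: 10 microg/mL B. subtilis ClpP at pH 8 with the FRET-FV decapeptide, read at 430 nm after 320 nm excitation. The 20-min minus 0-min signal was scaled between DMSO/no-enzyme wells and ADEP (5.8 microM final).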
TDP1 block – qHTS Assay for Inhibitors of Tyrosyl-DNA Phosphodiesterase (TDP1). recombinant TDP1, AlphaScreen DNA substrate cleavage. Potency, µM (highest dose often 130 µM), most hits filed as inhibitors. 350,000 compounds, 0.28% hits; also: nearly all actives have a fitted effect of over 40% in size
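Compounds were preincubated with Tdp1 (1 nM final) for 15 min at room temperature before substrate (15 nM final) started a 5 min reaction; beads (10 ug/ml final) were then added for 10 min before AlphaScreen detection.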
TDP1 cell CPT – qHTS for Inhibitors of human tyrosyl-DNA phosphodiesterase 1 (TDP1): qHTS in cells in presence of CPT. chicken DT40 Tdp1-/-;hTDP1 cells + 20 nM CPT, ATP luminescence, 48 h. Potency, µM (highest dose often 46.2 µM), hits mostly inhibitors. AID 686979, 2013. 420,000 compounds, 12% hits; also: nearly all actives have a fitted effect of over 55% in size
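Cell growth measured by CellTiter-Glo luminescence after a minimum 48 h, 37 C compound exposure with 20 nM CPT in Tdp1-knockout DT40 cells stably expressing hTDP1, seeded 400/well; qHTS titration format.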
DT40 TDP1 no CPT – qHTS for Inhibitors of human tyrosyl-DNA phosphodiesterase 1 (TDP1): qHTS in cells in absence of CPT; AID 686978, 2013; Potency, µM (highest dose often 46.2 µM), hits mostly inhibitors; 420,000 compounds, 15% hits; DT40 Tdp1-/- hTDP1 cells, no CPT, ATP luminescence, 48 h; also: nearly all actives have a fitted effect of over 55% in size
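Seeded 400 DT40-hTDP1 cells/well (vehicle DMSO, no 20 nM CPT); pinned compounds; ≥48 hr at 37 °C; CellTiter-Glo luminescence as viability measure.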
A number is an active result; . = inactive; ? = inconclusive; / = no result given; ! = a repeat was not active; [ ] = remark or other dose. Compounds with a hit are over-represented: about 17% of the library has one in this group of screens. Unless noted, calls follow the shape of the dose curve; as a rule, active = well fitted curve in the direction sought with a large enough effect; inconclusive = small, poorly fitted or top-dose-only effect, or another doubt; inactive = no such curve, though single readings can be large; an effect the other way counts as inactive or inconclusive.

SMILES	ClpP mod	TDP1 block	TDP1 cell CPT	DT40 TDP1 no CPT
C[C@H](CO)N1C[C@H](C)[C@@H](CN(C)Cc2ccncc2)OCc2cnnn2CCCC1=O	.	/	.	.
OC(c1cc(F)cc(Cl)c1)c1ncc(-c2ccc(Cl)cc2)[nH]1 (centres undefined)	.	/	18µM	?
CCOC(=O)c1cccc(NC(=O)c2cnc3sc(N4CCOCC4)nn3c2=O)c1	.	.	?	?
CNc1ncncc1-c1ccccc1CN(C)C	/	/	.	.
COc1cccc(-n2nc(-c3ccnn3-c3ccccc3)c(=O)n(C)c2=O)c1	.	.	.	?
Cc1cc(C)c(CC(=O)c2ccccc2)c(C)c1	.	/	.	?
Cc1ccc(NC(=O)CCc2nnc3n(CC(C)C)c(=O)c4ccccc4n23)cc1C	.	.	26µM	23µM
COc1ccc2[nH]cc(CCN=C(NC(=O)c3ccccc3F)Nc3nc(C)cc(C)n3)c2c1	.	.	/	/
Cc1ccc2oc(=O)n(CCNC(=O)Nc3ccccc3C)c2c1	.	.	.	.
O=C(NCc1ccccn1)c1cnn(-c2nccc(-c3cc4ccccc4o3)n2)c1C1CC1	/	/	.[9.04 µM]	.
CCCS(=O)(=O)N1CC(=O)N(c2ccc(Cl)cc2)C(C)(C(=O)NC2CCCC2)C1 (centres undefined)	.	.	.	.
c1nc(N2CCNCC2)c2sc3nc(N4CCOCC4)c4c(c3c2n1)CCC4	/	.	/	/
O=C(NCc1ccco1)C1CCCN1C(=O)Nc1ccc(Br)cc1 (centres undefined)	/	.	.	.
CCOc1ccccc1N(CC(=O)NCCc1ccccc1)C(=O)CCC(=O)Nc1ccccn1	/	.	.	.
COc1ccc([N+](=O)[O-])cc1NC(=O)c1cc(C)c(C)o1	.	.	.	.
COc1ccc(-c2csc(N(CC3CCCO3)C(=O)c3cccs3)n2)cc1 (centres undefined)	.	.	11.6µM	?
Cc1cccc(OCC(=O)NCc2ccc3c(c2)CCN3C(=O)c2ccccc2)c1	.	.	?	23.1µM
Cc1nn(CC(=O)NCCc2ccccc2)c(=O)c2ccccc12	.	.	.	.
S=c1[nH]nc(COc2ccccc2)n1-c1ccc(Cl)cc1	/	/	.	23µM
O=C(/C=C/c1ccccc1Cl)NC1CCS(=O)(=O)C1 (centres undefined)	/	.	20.6µM	18.4µM
CCOc1ccccc1C(=O)N(Cc1ccco1)C1CCS(=O)(=O)C1 (centres undefined)	.	.	.	.
CCN(CC)C(=O)[C@H]1CC(CC(=O)NCCN2CCOCC2)C(=O)N2CCc3c([nH]c4ccccc34)[C@]12C (some centres undefined)	.	.	.	.
COc1cc(SC)ccc1C(=O)Nc1ccc(OCC(=O)N2CCOCC2)cc1	.	.	.	?
Cc1ccc2nc3c(cc2c1)CN(Cc1ccco1)C(=NCC1CCCO1)S3 (centres undefined)	.	.	?	?
CC(C)c1ccc(NC(=O)Nc2nc(CN)cs2)cc1	.	/	?	?
SMILES	ClpP mod	TDP1 block	TDP1 cell CPT	DT40 TDP1 no CPT
Cc1ccc2c(c1)c1c(n2CC(O)CNC2CCCCC2)CCCC1 (centres undefined)	?	.	23µM	15µM
CCOC(=O)[C@H]1[C@H]2COc3ccc(Br)cc3[C@@H]2N2C(=O)c3ccc(Cl)cc3NC(=O)[C@@]12C	.	.	18µM	18µM
Cc1ccc(Cn2ccn(CC(=O)Nc3ccccc3C(F)(F)F)c(=O)c2=O)cc1	.	.	.	.
CCc1ccc(N2CC(C(=O)Nc3ccccc3N3CCCC3)CC2=O)cc1 (centres undefined)	.	/	11.6µM	11.6µM
COc1ccc(-c2nc(C#N)c(N3CCCCCC3)o2)cc1	.	.	18µM	18µM
COc1cc(NC(=O)c2cccs2)c(OC)cc1NC(=O)Cc1ccccc1	/	.	?	23.1µM
O=C(c1ccncc1)N1CCC2(CC1)CN(c1ccc(-c3ccccc3)cc1)C2	/	/	?	7.3µM
COCCn1c(C)cc(C(=O)CSc2nc(C)c(C)c(C)n2)c1C	/	.	29µM	23µM
COc1cc(CN2CC(=O)N(c3cc(Cl)ccc3C)C2=S)cc(OC)c1OC	.	/	21µM	21µM
COc1ccc2c(c1)C1(Nc3ccccc3-c3nc4ccccc4n31)C(=O)N2C (centres undefined)	.	.	?	20.6µM
CCn1cc(CN2CCC(n3nccc3NC(=O)Cc3ccccc3)CC2)c(C)n1	.	.	.	.
CCCn1c(N)c(C(=O)CSc2nnc(-c3cccs3)n2C2CC2)c(=O)[nH]c1=O	?	.	.	.
c1ccc(OCCOc2ncnc3sccc23)cc1	.	.	.	.
COc1cccc(C(c2sc3nc(-c4ccco4)nn3c2O)N2CCOCC2)c1 (centres undefined)	.	.	.	.
NC(=O)CCN1CCCCC1	.	.	.	.
O=C1C(Cc2ccc(Br)cc2)SC(=Nc2ccccc2)N1c1ccccc1 (centres undefined)	.	.	.	.
CCOC(=O)c1c(C)n(C)c2cc(Br)c(O)c(O)c12	.	.	.	?
CC(C)(C)c1ccc(OCC(=O)N(Cc2ccco2)Cc2ccccc2F)cc1	.	.	?	20.6µM
Cc1ccc(C)c(NC(=O)c2nnn(Cc3ccc(F)cc3Cl)c2N)c1	.	.	15µM	6.5µM
COc1ccc(-c2cc(C(=O)N3CCCC(C(F)(F)F)C3)c3ccccc3n2)cc1OC (centres undefined)	/	.[0.505 µM]	?	20.6µM
CCC1CCCCN1CCCNC(=O)c1cn(CC)c2ccc(S(=O)(=O)N(C)C3CCCCC3)cc2c1=O (centres undefined)	.	.	?	20.6µM
COCCNC(=O)CSc1nnc(-c2ccccc2)c(-c2ccccc2)n1	.	.	.	.
O=C(Nc1nc(-c2ccc(Cl)cc2)cs1)c1cccnc1	.	.	?	18µM
C/C=C/COC(=O)c1[nH]c2c(c1C)C(=O)CC(c1ccco1)C2 (centres undefined)	.	.	0.291µM	0.206µM
COc1ccc(-c2nc3ccccc3c(=O)n2CCOc2ccccc2C)cc1	?	.	?	18.4µM
SMILES	ClpP mod	TDP1 block	TDP1 cell CPT	DT40 TDP1 no CPT
O=C(Nc1cccc(N2CCC(NCc3cnn(-c4cccc(F)c4)c3)CC2)c1)c1ccncc1	/	/	.[9.04 µM]	?
CC1(C(=O)NS(=O)(=O)c2ccc(F)cc2F)CCN1C(=O)CC1CCCCC1 (centres undefined)	.	/	.	.
O=C(O)CCC(=O)OCc1c(-c2ccccc2)ncc2ccccc12	.	.	.	.
C=CCOc1nc2c(c(=O)n(C)c(=O)n2C)n1Cc1ccccc1	/	.	26µM	18µM
CC(C)Cc1nc(N2CCN(C(=O)C(C)C)CC2)c(C#N)c2c1CCC2	20µM	.	21µM	?
CC(C)c1ccc(NC(=O)CCS(=O)(=O)c2cccc3nonc23)cc1	.	.	16.4µM!	23.1µM
Fc1ccc(-c2nc3c4ccccc4ccn3c2CC2CCCCC2)cc1	?	/	14.6µM	20.6µM

Screening results (PubChem BioAssay)
